From PubChem
Pol iota inh: DNA polymerase iota (human) inhibition. Pol iota fluorescent replication assay, 10 min. AID 588590. Q9UNA4. 390,000 compounds, 1% hits. Potency, µM (doses to about 115 µM), inactives show top-dose activity, negative = inhibition, actives largely listed as inhibitors; further: potency means the concentration at half of the fitted maximal effect
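Pol iota at 10 nM preincubated 15 min with compounds at room temperature; reaction started with fluorescent substrate, 50 nM final. Fluorescence read kinetically at 0 and 10 min; buffer-only wells as negative control.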
Pol kappa inh-1: inhibitors of human DNA polymerase kappa. purified Pol kappa, fluorescent DNA synthesis assay, 10 min. Potency, µM (series often up to 107 µM), without a hit: at the top dose activity, negative = inhibition, actives largely listed as inhibitors. AID 588579. Q9UBT6. 400,000 compounds, 0.53% hits; further: potency means the concentration at half of the fitted maximal effect; on the % scale 0 is the no-effect control and ±100 the full control effect
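Activity was followed as the change in fluorescence between reads at 0 and 10 min after starting the reaction with 50 nM substrate. Beforehand, 10 nM polymerase had been preincubated with compound for 15 min at room temperature.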
WRN inhibitor: WRN helicase (human) inhibition | WRN helicase unwinding, fluorescent forked duplex, kinetic | Potency, µM (titrated, usually from 114 µM), for the others: top-dose activity change, negative = inhibition, usual class: inhibitors | 360,000 compounds, 0.46% hits; further: potency means the concentration at half of the fitted maximal effect; on the % scale 0 is the no-effect control and ±100 the full control effect; nearly all actives have a fitted effect of over 55% in size
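Primary qHTS, 1536-well format. 20 nM WRN + compound, 15 min RT; start with 100 nM forked fluorophore/quencher duplex, 2 mM ATP (final); kinetic read ex 525/em 598 nm.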
Pol eta inh-1: blocks human DNA polymerase eta activity; recombinant Pol eta, fluorescent DNA replication assay; Potency, µM (doses to about 114 µM), for the others: top-dose activity change, negative = inhibition, most hits filed as inhibitors; 390,000 compounds, 1.2% hits; AID 588591; further: potency means the concentration at half of the fitted maximal effect; on the % scale 0 is the no-effect control and ±100 the full control effect
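Pol eta (10 nM) was preincubated with compounds for 15 min at room temperature, after which fluorescent replication substrate (50 nM final) was added to start the reaction. Fluorescence was read kinetically at 0 and 10 min.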
POLB inh: blocks human DNA polymerase beta activity | Pol beta primer extension/strand displacement, fluorescence kinetic | Potency, µM (top dose mostly 114 µM), for the others: at the highest dose activity change, negative = inhibition, actives largely listed as inhibitors | 340,000 compounds, 1.3% hits; further: potency means the concentration at half of the fitted maximal effect; on the % scale 0 is the no-effect control and ±100 the full control effect
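10 nM enzyme + cpd, 15 min RT; start with substrate 50 nM final; read 0 min and after 10 min RT. Corrected, normalized data; 4-parameter Hill curve fit.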
PI5P4Ka inh: inhibitors of human PI5P4K alpha | PI5P4Kalpha enzyme, ADP-Glo luminescence, 60 min; stronger effect = lower value | max response, % | 330,000 compounds, 1.2% hits | AID 652105; active means max response of -50% or lower; inconclusive means between -30% and -50%; inactive means -30% or higher; further: value at the top dose of about 77 µM; on the % scale 0 is the no-effect control and ±100 the full control effect
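Compounds were pin-transferred onto PI5P4Kalpha and substrate in HEPES pH 7.4 buffer with EGTA, CHAPS and 5% DMSO. ATP (5 microM final) started the reaction, which ran 60 minutes at room temperature before ADP-Glo detection.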
PGK validate: validation of Trypanosoma brucei phosphoglycerate kinase inhibitors. TbPGK coupled GAPDH assay, Kinase-Glo luminescence. Potency, µM (doses to about 57.5 µM), for the others: top-dose activity change, negative = inhibition, actives largely listed as inhibitors. shares compounds with Pol kappa inh-1. 500 compounds, 79% hits. AID 686980; further: potency means the concentration at half of the fitted maximal effect; on the % scale 0 is the no-effect control and ±100 the full control effect; nearly all actives have a fitted effect of over 65% in size
Pol iota confirm: Human Pol iota inhibitor confirmatory assay | Pol iota primer extension, TAMRA/BHQ fluorescence | Potency, µM, hits mostly inhibitors | shares compounds with Pol kappa inh-1 | 1,500 compounds, 77% hits; further: potency means the concentration at half of the fitted maximal effect
Pol kappa inh-2: Pol kappa (human) inhibition, cherry-pick confirmation. shares compounds with Pol eta inh-1. 920 compounds, 76% hits. Potency, µM, most hits filed as inhibitors. purified Pol-kappa, fluorescent strand-displacement substrate; further: potency means the concentration at half of the fitted maximal effect
Pol eta inh-2: Pol eta (human) inhibition, cherry-pick confirmation; shares compounds with Pol eta inh-1; Pol eta primer extension, TAMRA/BHQ fluorescence, 10 min; Potency, µM, usual class: inhibitors; 2,600 compounds, 64% hits; AID 720502; further: potency means the concentration at half of the fitted maximal effect
An asterisk follows results filed as active; [ ] = dose if it differs, or a comment. Most compounds without a hit are left out; they make up all but 2.8% or so of the library. Unless noted, the call rests on the fitted dose curve; in most records, active means well fitted curve in the direction sought with a large enough effect; inconclusive means small, poorly fitted or top-dose-only effect, or another doubt; inactive means no such curve, though single readings can be large; an effect the other way counts as inactive or inconclusive.

Screening Cc1ccc(SC2=C(Sc3ccc(C)cc3)C(=O)c3ccccc3C2=O)cc1 returned Pol iota inh 6.3µM*, Pol kappa inh-1 5%, WRN inhibitor 79µM*, Pol eta inh-1 18µM*, POLB inh 1%, PI5P4Ka inh -15, Pol iota confirm inconclusive and Pol eta inh-2 85*.
Screening O=C(O)COn1c(-c2ccccc2)nc2ccc(Cl)cc21 returned Pol iota inh 15%, Pol kappa inh-1 -9%, WRN inhibitor 1%, Pol eta inh-1 -13%, POLB inh -2% and PI5P4Ka inh -4.
Oc1cccc2c(CC(O)c3c[nH]c4ccccc34)ccnc12 (stereo not given) was read as Pol iota inh 25% and Pol kappa inh-1 -21%.
`O=C(CSc1nc2ccccc2n1Cc1ccccc1)N1CCN(c2ccc(F)cc2)CC1` gave Pol iota inh 11%, Pol kappa inh-1 2%, Pol eta inh-1 -11% and POLB inh 30%.
COC(=O)c1ccc(COc2ccccc2/C=C/C(=O)c2ccc(OCC(=O)O)cc2)cc1 was read as Pol iota inh inconclusive, Pol kappa inh-1 -8%, WRN inhibitor inconclusive, Pol eta inh-1 22µM*, POLB inh 50µM*, PI5P4Ka inh 3, Pol iota confirm 47* and Pol eta inh-2 48*.
COC(=O)c1ccccc1NC(=O)c1ccc2c(c1)CCN2S(=O)(=O)c1ccc(Cl)cc1 was read as Pol iota inh 13%, Pol kappa inh-1 -4%, Pol eta inh-1 -18% and POLB inh 31%.
COc1ccc(-c2onc3ccc(Br)cc23)cc1 was read as Pol iota inh 22%, Pol kappa inh-1 -20%, WRN inhibitor -36%[57.1 µM], Pol eta inh-1 -9%, POLB inh -1% and PI5P4Ka inh 2.
CCOc1ccc(-c2nn(CC(=O)NC3CCCCC3)c3c2cnc2ccc(C)cc23)cc1 was read as Pol iota inh -5%, Pol kappa inh-1 21%, Pol eta inh-1 -11% and POLB inh -22%.
For O=S(=O)(Nc1ccc(-c2ccc(N3CCCC3)nn2)cc1)c1ccccc1Cl the results were Pol iota inh -29%, Pol kappa inh-1 -18%[60.1 µM], Pol eta inh-1 3% and POLB inh -20%.
For Cc1ccccc1N=C1NC(=O)/C(=C/c2cccn2-c2cccc(C(=O)O)c2)S1 the results were Pol iota inh 20µM*, Pol kappa inh-1 79µM*, WRN inhibitor inconclusive, Pol eta inh-1 18µM*, POLB inh 10µM*, PI5P4Ka inh -87*, Pol iota confirm 42*, Pol kappa inh-2 27* and Pol eta inh-2 27*.
For COc1cc(/C=N/NC(=O)c2cc(-c3cccn3C)n[nH]2)cc(OC)c1OC the results were Pol iota inh 3.5µM*, Pol kappa inh-1 inconclusive, WRN inhibitor 6%[11.6 µM], Pol eta inh-1 28µM*, POLB inh inconclusive, Pol iota confirm inconclusive, Pol kappa inh-2 19* and Pol eta inh-2 27*.
CC(=O)c1ccc(NC(=O)CSc2nnc3c(n2)[nH]c2ccccc23)cc1 was read as Pol iota inh -18%, Pol kappa inh-1 3%, Pol eta inh-1 45µM*, POLB inh 8.9µM*, Pol iota confirm inconclusive, Pol kappa inh-2 47* and Pol eta inh-2 inconclusive.
`COc1cc2nc(N3CCCCC3)nc(NC3CC3)c2cc1OC` gave Pol iota inh 2% and Pol kappa inh-1 -26%.
Screening Cc1nnc(NC(=O)CCSCCC(=O)Nc2nnc(C)s2)s1 returned Pol iota inh 18µM*, Pol kappa inh-1 79µM*, WRN inhibitor 50µM*, Pol eta inh-1 3.2µM*, POLB inh 28µM*, PI5P4Ka inh inconclusive, Pol iota confirm 42*, Pol kappa inh-2 21* and Pol eta inh-2 27*.
COc1ccc(-c2noc(N3CCC(C(=O)Nc4ccc(C)c(F)c4)CC3)n2)cc1OC was read as Pol iota inh 12%, Pol kappa inh-1 8%, Pol eta inh-1 -5% and POLB inh 17%.
Cc1cc(C)c(C(=O)COC(=O)Cn2cnnn2)cc1C was read as Pol iota inh 14%, Pol kappa inh-1 -5%, WRN inhibitor -5%, Pol eta inh-1 3% and POLB inh 17%.
`O=C(Nc1ccc(N2CCCCC2)cc1)c1ccc([N+](=O)[O-])o1` gave Pol iota inh 40µM*, Pol kappa inh-1 inconclusive, WRN inhibitor -7%[11.6 µM], Pol eta inh-1 50µM*, POLB inh 40µM*, PI5P4Ka inh inconclusive, Pol iota confirm 34* and Pol eta inh-2 60*.
`Nc1c(/C=C2/C=CC(=O)C(O)=C2)c(=O)nc2sc(CC(=O)N3CCOCC3)nn12` gave Pol iota inh 8.9µM*, Pol kappa inh-1 inconclusive, WRN inhibitor inconclusive, Pol eta inh-1 3.5µM*, PI5P4Ka inh inconclusive, PGK validate 9.2µM*, Pol iota confirm 17* and Pol eta inh-2 6*.
O=c1c(O)cccc2cc(O)c(O)c(O)c12 was read as Pol iota inh inconclusive, Pol kappa inh-1 0.89µM*, WRN inhibitor 4µM*, Pol eta inh-1 -98%, POLB inh 0.16µM*, PI5P4Ka inh -83*, PGK validate 0.26µM*, Pol iota confirm 27*, Pol kappa inh-2 24* and Pol eta inh-2 19*.
Cn1c(SCC(=O)Nc2ccccc2)nnc1-c1ccccc1 was read as Pol iota inh 12%, Pol kappa inh-1 -7%[60.1 µM], Pol eta inh-1 -7% and POLB inh -10%.
Cc1cccc(NC(=O)C(=O)NCC(c2ccc3c(c2)OCO3)N2CCOCC2)c1C (stereo not given) was read as Pol iota inh -3%, Pol kappa inh-1 -6%[60.1 µM], Pol eta inh-1 -15% and POLB inh -3%.
Screening CN(C)c1ccc(/C=C/c2ccnc3ccccc23)c(N)c1 returned Pol iota inh -6% and Pol kappa inh-1 5%.
